Compounds without any hit were thinned out: in the full panel of roughly 83,000, 20% have a hit.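 Cells were grown in 96-well plates and exposed to the test compound at a single concentration for 48 hours; results are reported as percent growth, with values below 10 considered active.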 Unmarked numbers belong to inactive results. Calls of active or inactive are those of the source.
Tests used:
Assay in all cases: NCI-60 one-dose screen, 48 h (100 = growth as untreated, 0 = no growth, -100 = all killed)
NCI-H23 lung = settings: 10 µM unless noted
NCI-H226 lung = settings: 10 µM unless noted
DU-145 prostate = settings: 10 µM unless noted
MDA-MB-231 breast = settings: 10 µM unless noted
SF-268 CNS = settings: 10 µM unless noted
M14 melanoma = settings: 10 µM unless noted
HCT-15 colon = settings: 10 µM
HT29 colon = settings: 10 µM unless noted
PC-3 prostate = settings: 10 µM unless noted
UACC-62 melanoma = settings: 10 µM unless noted
LOX IMVI melanoma = settings: 10 µM unless noted
SK-MEL-28 melanoma = settings: 10 µM unless noted
OVCAR-8 ovarian = settings: 10 µM unless noted
OVCAR-5 ovarian = settings: 10 µM unless noted
SK-OV-3 ovarian = settings: 10 µM unless noted
OVCAR-3 ovarian = settings: 10 µM unless noted
NCI/ADR-RES ovarian = settings: 10 µM unless noted
SW-620 colon = settings: 10 µM unless noted
MCF7 breast = settings: 10 µM unless noted
KM12 colon = settings: 10 µM unless noted

Molecule `COC(=O)C1CC2c3ccccc3C1c1ccccc12` (stereo not drawn) has a growth (NCI-H23 lung) of 111%, a growth (NCI-H226 lung) of 92.3% and a growth (DU-145 prostate) of 119%. The growth (MDA-MB-231 breast) was 122%, the growth (SF-268 CNS) was 107% and the growth (M14 melanoma) was 107%. The growth (HCT-15 colon) was 91.2%, the growth (HT29 colon) was 106% and the growth (PC-3 prostate) was 66.4%. It also gave a growth (UACC-62 melanoma) of 103%, a growth (LOX IMVI melanoma) of 94.7% and a growth (SK-MEL-28 melanoma) of 109%. The growth (OVCAR-8 ovarian) was 101%, the growth (OVCAR-5 ovarian) was 104% and the growth (SK-OV-3 ovarian) was 99.1%. It also gave a growth (OVCAR-3 ovarian) of 115%, a growth (NCI/ADR-RES ovarian) of 105% and a growth (SW-620 colon) of 106%. For the same molecule, the growth (MCF7 breast) was 96.5% and the growth (KM12 colon) was 113%.
With `O=C(O)C1[O][Sb][O]C1C(=O)O` (stereo not drawn) the growth (NCI-H23 lung) was 110%, the growth (NCI-H226 lung) was 93.9% and the growth (DU-145 prostate) was 91.4%. For the same molecule, the growth (MDA-MB-231 breast) was 128%, the growth (SF-268 CNS) was 93% and the growth (M14 melanoma) was 94.5%. For the same molecule, the growth (HCT-15 colon) was 88.5%, the growth (HT29 colon) was 104% and the growth (PC-3 prostate) was 102%. For the same molecule, the growth (UACC-62 melanoma) was 110%, the growth (LOX IMVI melanoma) was -57.9% (active) and the growth (SK-MEL-28 melanoma) was 94%. The growth (OVCAR-8 ovarian) was 101%, the growth (OVCAR-5 ovarian) was 120% and the growth (SK-OV-3 ovarian) was 102%. For the same molecule, the growth (OVCAR-3 ovarian) was 95.4%, the growth (NCI/ADR-RES ovarian) was 103% and the growth (SW-620 colon) was 117%. The growth (MCF7 breast) was 92% and the growth (KM12 colon) was 99.5%.
Molecule `CCOC(=O)c1cnc(SCc2ccc(Cl)c(Cl)c2)nc1N1CC1` has a growth (NCI-H23 lung) of 51.1%, a growth (NCI-H226 lung) of 75.6% and a growth (DU-145 prostate) of 66.7%. It also gave a growth (MDA-MB-231 breast) of 51.7%, a growth (SF-268 CNS) of 74.9% and a growth (M14 melanoma) of 41.8%. The growth (HCT-15 colon) was 33.7%, the growth (HT29 colon) was 31.2% and the growth (PC-3 prostate) was 51.2%. The growth (UACC-62 melanoma) was 51.1%, the growth (LOX IMVI melanoma) was 23.7% and the growth (SK-MEL-28 melanoma) was 88.5%. For the same molecule, the growth (OVCAR-8 ovarian) was 51.6%, the growth (OVCAR-5 ovarian) was 82.9% and the growth (SK-OV-3 ovarian) was 74.6%. It also gave a growth (OVCAR-3 ovarian) of 54.6%, a growth (NCI/ADR-RES ovarian) of 25.2% and a growth (SW-620 colon) of 33.8%. It also gave a growth (MCF7 breast) of 29.3% and a growth (KM12 colon) of 50.5%.
In the case of `N#[N+]c1cnc([O-])[nH]c1=O`, the growth (NCI-H23 lung) is reported as 26.9%, the growth (NCI-H226 lung) is reported as 88% and the growth (DU-145 prostate) is reported as 99.9%. It also gave a growth (MDA-MB-231 breast) of 95.5%, a growth (SF-268 CNS) of 97.5% and a growth (M14 melanoma) of 108%. It also gave a growth (HCT-15 colon) of 89.1%, a growth (HT29 colon) of 105% and a growth (PC-3 prostate) of 92.7%. The growth (UACC-62 melanoma) was 85.6%, the growth (LOX IMVI melanoma) was 85.2% and the growth (SK-MEL-28 melanoma) was 104%. For the same molecule, the growth (OVCAR-8 ovarian) was 88.7%, the growth (OVCAR-5 ovarian) was 83.9% and the growth (SK-OV-3 ovarian) was 94%. For the same molecule, the growth (NCI/ADR-RES ovarian) was -8.91% (active), the growth (SW-620 colon) was 89% and the growth (MCF7 breast) was 100%. It also gave a growth (KM12 colon) of 100%.
In the case of `O=C1NC(=O)C(CN2C(=O)C3(c4ccccc42)[C@H](Cl)C(=O)N3c2ccccc2)C(=O)N1` (stereo partly drawn), the growth (NCI-H23 lung) is reported as 69.1%, the growth (NCI-H226 lung) is reported as 76.4% and the growth (DU-145 prostate) is reported as 102%. It also gave a growth (MDA-MB-231 breast) of 51.4%, a growth (SF-268 CNS) of 84.7% and a growth (M14 melanoma) of 105%. For the same molecule, the growth (HCT-15 colon) was 94.7%, the growth (HT29 colon) was 98.3% and the growth (PC-3 prostate) was 83.6%. For the same molecule, the growth (LOX IMVI melanoma) was 50.2%, the growth (SK-MEL-28 melanoma) was 76.8% and the growth (OVCAR-8 ovarian) was 92.3%. It also gave a growth (OVCAR-5 ovarian) of 84.6%, a growth (SK-OV-3 ovarian) of 83.1% and a growth (OVCAR-3 ovarian) of 54.7%. For the same molecule, the growth (NCI/ADR-RES ovarian) was 86.7%, the growth (SW-620 colon) was 72.5% and the growth (MCF7 breast) was 18.4%. The growth (KM12 colon) was 86.3%.
`CC1(C)N=C(N)N=C(N)N1c1ccc(OCCCCNC(=O)Nc2cccc(S(=O)(=O)F)c2)c(Cl)c1` gave a growth (NCI-H23 lung) of 39.8%, a growth (NCI-H226 lung) of 69.4% and a growth (DU-145 prostate) of 37.1%. The growth (MDA-MB-231 breast) was 59.6%, the growth (SF-268 CNS) was 44.4% and the growth (M14 melanoma) was 40.4%. The growth (HCT-15 colon) was 90.3%, the growth (HT29 colon) was 14.4% and the growth (PC-3 prostate) was 5.73% (active). It also gave a growth (UACC-62 melanoma) of 22.8%, a growth (LOX IMVI melanoma) of 13.7% and a growth (SK-MEL-28 melanoma) of 60.3%. The growth (OVCAR-8 ovarian) was 29.2%, the growth (OVCAR-5 ovarian) was 32.5% and the growth (SK-OV-3 ovarian) was 77.9%. The growth (OVCAR-3 ovarian) was 82.3%, the growth (NCI/ADR-RES ovarian) was 110% and the growth (SW-620 colon) was 27.1%. It also gave a growth (MCF7 breast) of 15% and a growth (KM12 colon) of 41.7%.
Work on `COC(=O)C(=[N+]=[N-])C(=O)OC` yielded a growth (NCI-H23 lung) of 98.1%, a growth (NCI-H226 lung) of 99.2% and a growth (DU-145 prostate) of 112%. For the same molecule, the growth (MDA-MB-231 breast) was 113%, the growth (SF-268 CNS) was 106% and the growth (M14 melanoma) was 103%. The growth (HCT-15 colon) was 105%, the growth (HT29 colon) was 101% and the growth (PC-3 prostate) was 92.3%. The growth (UACC-62 melanoma) was 95.3%, the growth (LOX IMVI melanoma) was 103% and the growth (SK-MEL-28 melanoma) was 105%. The growth (OVCAR-8 ovarian) was 101%, the growth (OVCAR-5 ovarian) was 107% and the growth (SK-OV-3 ovarian) was 101%. The growth (OVCAR-3 ovarian) was 118%, the growth (NCI/ADR-RES ovarian) was 108% and the growth (SW-620 colon) was 100%. The growth (MCF7 breast) was 88.3% and the growth (KM12 colon) was 110%.
`NC(=O)NC(=O)CI` showed a growth (NCI-H23 lung) of 95.5%, a growth (NCI-H226 lung) of 95.1% and a growth (DU-145 prostate) of 101%. The growth (MDA-MB-231 breast) was 94.9%, the growth (SF-268 CNS) was 101% and the growth (M14 melanoma) was 88.7%. It also gave a growth (HCT-15 colon) of 85.7%, a growth (HT29 colon) of 99.1% and a growth (PC-3 prostate) of 98.5%. For the same molecule, the growth (UACC-62 melanoma) was 86.7%, the growth (LOX IMVI melanoma) was -67.3% (active) and the growth (SK-MEL-28 melanoma) was 89.5%. It also gave a growth (OVCAR-8 ovarian) of 101%, a growth (OVCAR-5 ovarian) of 114% and a growth (SK-OV-3 ovarian) of 111%. The growth (OVCAR-3 ovarian) was 102%, the growth (NCI/ADR-RES ovarian) was 99.4% and the growth (SW-620 colon) was 27.6%. It also gave a growth (MCF7 breast) of 94.3% and a growth (KM12 colon) of 107%.

Reference: PubChem BioAssay (NCI)
